40 compounds from PubChem BioAssay (NCATS) can be followed below.

SMILES strings stand for the structures. The source made the active and inactive calls. The call rests on the fitted dose curve; in most records, active means well fitted curve in the direction sought with a large enough effect; inconclusive means small, poorly fitted or top-dose-only effect, or effect the other way, or another doubt; inactive means no such curve, though single readings can be large or run the other way.

A short description of this test: Inducers of the Endoplasmic Reticulum Stress Response (ERSR) in human glioma: Validation (AID 504836). The settings on record: human glioma cells, ER stress response reporter; series mostly up to 38.3 µM. From the text:
Primary protein unfolding takes place for many diseases, including diabetes and hypoxia, , and triggers a reaction in the cells called ER stress response (ERSR). ). ERSR is designed as a repair mechanism, but ultimately leads to cell death via apoptosis if conditions triggering protein unfolding persist (1). The molecular clue to ERSR activation is the enhancement of the expression of key molecular chaperones, including the glucose regulated protein (GRP) 78. GRP78 is the main sensor for protein folding and the main actuator of the ERSR.
In a collaboration between the Southern Research Institute and the NIH Chemical Genomics Center, a cell based screen was developed that reliably uses GRP78 as a sensor to identify small molecules as inducers of ERSR. In resting conditions, GRP78 binds proteins and acts as a natural repressor. Once unfolded proteins are present in the ER, GRP78 releases some of the repressors and binds to the unfolded proteins. The release of the repressors executes the ERSR program. Using a human glioma cell line in a miniaturized, luminescent format, a high-throughput screen was developed to identify actuators of the ERSR.
(1) Soboloff, J. and S. A. Berger (2002). "Sustained ER Ca2+ depletion suppresses protein synthesis and induces activation-enhanced cell death in mast cells." J Biol Chem 277(16): 13812-20.
NIH Chemical Genomics Center [NCGC]
NIH Molecular Libraries Probe Centers Network [MLPCN]
Assay Submitter (PI): Maurizio Grimaldi, Southern Research Institute
Stable transfected human glioma cell line, U87-MG, are dispensed at density 1000 cells/well into Greiner white solid bottom 1536-well assay plates. Compounds are transferred via Kalypsys pin tool equipped with 1536-pin array (10nl slotted pins, V&P Scientific, San Diego, CA). The assay plates will be incubated for 16 hours and developed by adding appropriate quantities of the Promega Bright Glo reagent. The plates will be incubated at room temperature for 10 minutes prior to being transferred into a ViewLux high-throughput CCD imager (PerkinElmer), wherein end-point measurements of luminescence are acquired.
Turning to `Nc1ncnc2c1nc(Sc1ccc(Cl)cc1)n2[C@H]1OC2COP(=O)(O)O[C@@H]2C1O` (stereo not given in full), the result was inactive. The result for `COc1ccc(-c2ccc(N)[n+](CCCC(=O)O)n2)cc1` reads “inactive”. With `COc1ccccc1N1CCN(CCCNc2c(C)c(=O)n(C)c(=O)n2C)CC1`, the call was inactive.

On to `CCCCCC(O)c1cccc(OCc2ccc3ccccc3n2)c1` (stereo not given), for which the compound was called inactive.

On to `CCCCCCCCCCC/C=C\C(C)(C)/C=C\CCCC(=O)O`, for which the compound was called inactive. The same measure for `C=CCN1CCc2c(cc(O)c(O)c2Cl)C(c2ccccc2)C1` (stereo not given): “inactive”; for `CNc1ncnc2c1ncn2[C@H]1C[C@H](OP(=O)(O)O)[C@@H](COP(=O)(O)O)O1`: “inactive”; for `CC(N)=O`: “inactive”. The same measure for `NCCCNCCCCNCCCN`: “inactive”; for `CC(=O)O[C@H]1C(=O)[C@@]2(C)C([C@H](OC(=O)c3ccccc3)[C@]3(O)C[C@H](OC(=O)[C@H](O)[C@@H](NC(=O)c4ccccc4)c4ccccc4)C(C)=C1C3(C)C)[C@]1(OC(C)=O)CO[C@@H]1C[C@@H]2O` (stereo not given in full): “inactive”. The same measure for `O=C1NC(=O)C(c2ccccc2[N+](=O)[O-])=C1Nc1ccc(O)c(Cl)c1`: “inactive”; for `Oc1ccccc1O`: “inactive”; for `Nc1ncnc2c1ncn2[C@@H]1O[C@H](COP(=O)(O)CP(=O)(O)OP(=O)(O)O)[C@@H](O)[C@H]1O`: “inactive”. With `C=C1C[C@@]23CC[C@H]4[C@@](C)(CCC[C@@]4(C)C(=O)O)[C@@H]2CC[C@]1(O)C3`, the compound was classed as inactive. Turning to `N=S(=O)(O)Cc1noc2ccccc12`, the result was inactive.

In the case of `C[C@H]1CC2C3CCC4=CC(=O)C=C[C@]4(C)[C@@]3(Cl)[C@@H](O)C[C@]2(C)[C@@]1(O)C(=O)CO` (stereo not given in full), the outcome was inactive.

In the case of `NC/C=C\C(=O)O`, the outcome was inactive. As to `Cc1ccc([N+](=O)[O-])cc1S(=O)(=O)N(C)C`, the call was inactive. The result for `COC(=O)C1=C(C)NC(C)=C([N+](=O)[O-])C1c1ccccc1C(F)(F)F` (stereo not given) reads “inactive”; that for `COc1cccc(OC)c1OCCNCC1CSc2ccccc2O1` (stereo not given), “inactive”; that for `O=C1NC(=O)/C(=C/c2ccc3c(c2)OC(F)(F)O3)S1`, “inactive”. The same measure for `CC1=C(C(=O)O)N2C(=O)[C@@H](NC(=O)C(N)C3=CCC=CC3)[C@H]2SC1` (stereo not given in full): “inactive”.

In the case of `C=CCN1CCc2cc(O)c(O)cc2C(c2ccccc2)C1` (stereo not given), the compound was called inactive. The same measure for `CCCCOc1cc(CC2CNC(=O)N2)ccc1OC` (stereo not given): “inactive”; for `Cn1c(=O)c2[nH]c(-c3ccc(S(=O)(=O)O)cc3)nc2n(C)c1=O`: “inactive”. In the case of `CC(COc1ccc(/C=C/c2ccccc2)cc1)[N+](C)(C)C` (stereo not given), the compound was called inactive. For `C[C@H](Cc1ccc(O)c(O)c1)[C@@H](C)Cc1ccc(O)c(O)c1`, the result was inactive. The result for `O=C1c2c(O)cc(O)cc2OC(c2ccc(O)c(O)c2)C1O` (stereo not given) reads “inactive”; that for `NCCCC(=O)O`, “inactive”; that for `C1CCc2nnnn2CC1`, “inactive”. The same measure for `CCN(CC)CCOC(=O)c1cc(Cl)c(N)cc1OC`: “inactive”; for `CCCCCCCCCCCCCCCCCCNC(=O)OCC(COP(=O)([O-])OCC[n+]1ccsc1)OC` (stereo not given): “inactive”. The same measure for `O=C(O)[C@H]1NCCC[C@H]1C(=O)O`: “inactive”; for `O=c1onc2cnc3ccccc3n12`: “inactive”. On to `CCC1(O)CC2CN(CCc3c([nH]c4ccccc34)[C@@](C(=O)OC)(c3cc4c(cc3OC)N(C=O)C3[C@]45CCN4CC=C[C@@](CC)([C@@H](OC(C)=O)[C@]3(O)C(=O)OC)[C@H]45)C2)C1` (stereo not given in full), for which the call was inactive.

For `Nc1ncnc2nc(-c3ccc(N4CCOCC4)nc3)cc(-c3cccc(Br)c3)c12`, the outcome was inactive. The result for `NC1(C(=O)O)CC1` reads “inactive”. The result for `C[N+](C)(C)CC=O` reads “inactive”. For the compound `O=C(O)c1cc(=O)cc(C(=O)O)[nH]1`, the compound was called inactive. Take `CCCC1(C)C(C#N)(C#N)C1(C#N)C#N`: the call was inactive.
